Results taken from PubChem BioAssay (NCI).
The panel holds about 83,000 compounds, 20% with a hit somewhere; the sample as a whole holds those more often.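 Note: values are percent growth. 100 is the growth of untreated cells, values between 100 and 0 indicate rising inhibition; between -100 and 0 indicates cell death.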 Values without a mark were called inactive. The source made the active and inactive calls. Rule for the calls: active = growth percent below 10; inactive = the rest.

What follows are molecules tested on CAKI-1 renal (assay: NCI-60 one-dose screen, 48 h (100 = growth as untreated, 0 = no growth, -100 = all killed)). Conditions: 10 µM unless noted.

Compound	growth
COc1cc(C(=O)NN=C2c3ccccc3-c3ccccc32)cc(OC)c1OC	24.6%
COc1cc(-c2c3c(c(Br)n2Cc2ccccc2)-c2nc(N)sc2CC3)cc(OC)c1OC	97.4%
O=C(Nc1ccc(-c2nc3cc4ccccc4cc3[nH]2)cc1)c1cccc(Br)c1	18.2%
Cc1cc(Nc2ccc(OCc3ccccc3)cc2)nc2cc(O)ccc12	72.3%
Nc1nonc1-n1nncc1-c1cccnc1	95.1%
N#C/C(=C1\SC(=O)CN1c1ccccc1)c1nc2ccccc2s1	89.9%
Clc1ccc(-c2nnc(COc3ccc(C4=NNC(c5ccco5)C4)cc3)o2)cc1 (stereo not drawn)	86.4%
CCOC(=O)CSc1c(-c2ccccc2)c2cc(Cl)ccc2[nH]c1=O	92%
COC(=O)C1(C)COP(=O)(Nc2ccc(OC)cc2)OC1 (stereo not drawn)	99.2%
CC1=C(CC(=O)c2cccc([N+](=O)[O-])c2)C(=O)c2ccccc2C1=O	-28.1% (active)
N#Cc1c(N)nc2c(c1N)C(c1ccc(F)cc1)c1ccc(N)cc1O2 (stereo not drawn)	91.3%
O=C(Nc1nc2c(s1)CCc1c-2c(Br)n(Cc2ccccc2)c1Br)c1ccccc1	67.4%
CN(C)CCNc1cc(-c2ccccc2)nc2ccccc12	-36.1% (active)
O=S(=O)(c1ccc(NC(=S)NC23CC4CC(CC(C4)C2)C3)cc1)N1CCCCC1	61.8%
CCCCc1c(CCC)c(=N)c2ccccc2n1C	81%
COc1ccccc1N1C(=N)S/C(=C\c2ccc(OCc3ccccc3F)cc2)C1=O	81.6%
Cc1ccc(S(=O)(=O)c2c(COC(=O)c3cccc(C)c3)c(-c3ccccc3)nn2C)cc1	107%
COc1ccc(-c2nc(N3CCN(C(=O)C4CCCCC4)CC3)c3c4c(sc3n2)CCCC4)cc1	-12.1% (active)
CC(=Nc1ccccc1)C1=C(O)C(Cc2ccc(F)cc2)NC1=O (stereo not drawn)	33.6%
CCOc1ccccc1CN1CCc2nc3cc(C(C)(C)C)[nH]n3c(=O)c2C1	99.9%

Compound	growth
COc1cc(C(=O)O/N=C(\N)Cc2cccc3ccccc23)cc(OC)c1OC	22.9%
O=C1OC(c2ccccc2)(c2ccccc2)c2ccsc21	101%
COc1ccc2sc(N(Cc3cccnc3)C(=O)c3ccc(C#N)cc3)nc2c1	91.9%
O=C(NC1CCN(Cc2ccccc2)CC1)c1cc(C(=O)NC2CCN(Cc3ccccc3)CC2)cc(C(=O)NC2CCN(Cc3ccccc3)CC2)c1	12.2%
Oc1c(CN2CCN(c3ccccc3F)CC2)cc(Br)c2cccnc12	-17.3% (active)
O=C(Nc1ccc(Cl)cc1)N1CCN(c2ccc3nncn3n2)CC1	29.3%
Cc1[nH]c2ccccc2c(=O)c1CC=C(Cl)Cl	45.8%
COc1ccc(C)c2sc(N(Cc3cccnc3)C(=O)c3ccc(C#N)cc3)nc12	-33.1% (active)
O=C(Cc1ccccc1)NC(c1ccc(Cl)cc1)c1c(O)ccc2ccccc12 (stereo not drawn)	4.37% (active)
CCOC(=O)C1=CN(C)C=C(C(=O)OCC)C1c1cc(Br)c(OCC)c(OC)c1	52.5%
COc1ccc(/C=C/C(=O)c2ccc3cc(OC)c(OC)cc3c2)cc1OC	30.2%
CCC1=C[C@@H]2CN(C1)Cc1c([nH]c3ccccc13)[C@@](C(=O)OC)(c1cc3c(cc1OC)N(C)[C@H]1[C@@](O)(C(=O)OC)[C@H](OC(C)=O)[C@]4(CC)[C@@H]5C[C@@H]5CN5CC[C@]31[C@@H]54)C2	24.9%
COc1ccc(-c2nsc3c2NC(=O)CC3c2ccc3c(c2)OCCO3)cc1 (stereo not drawn)	38.6%
CCCCNc1nc(NC(C)(C)C)nc(NC(C)(C)C)n1	51.3%
CCOc1ccc2nc(C)cc(Nc3ccc(Br)cc3)c2c1	97%
Cc1ccc(Nc2nc(N)c3ccccc3n2)cc1Cl	39.7%
CCOC(=O)C1=C(C)N=c2s/c(=C\c3cc(Cl)ccc3O)c(=O)n2C1c1ccc(OC)cc1 (stereo not drawn)	96.5%
COC(=O)[C@@H]1CCCN1C(=O)[C@H]1CCCN1C(=O)[C@@H](Cc1c[nH]c2ccccc12)NC(=S)Nc1cc(C(F)(F)F)cc(C(F)(F)F)c1	22%
COc1ccc(-c2cc(=O)c3c(OC)c4ccoc4c(/C=C/C=O)c3o2)cc1	95.1%

Each molecule was assayed on A498 renal in the same assay as above. Conditions: 10 µM unless noted.

Compound	growth
COc1cc(C(=O)NN=C2c3ccccc3-c3ccccc32)cc(OC)c1OC	6.68% (active)
COc1cc(-c2c3c(c(Br)n2Cc2ccccc2)-c2nc(N)sc2CC3)cc(OC)c1OC	80.5%
O=C(Nc1ccc(-c2nc3cc4ccccc4cc3[nH]2)cc1)c1cccc(Br)c1	68.5%
Cc1cc(Nc2ccc(OCc3ccccc3)cc2)nc2cc(O)ccc12	95.8%
Nc1nonc1-n1nncc1-c1cccnc1	81.9%
N#C/C(=C1\SC(=O)CN1c1ccccc1)c1nc2ccccc2s1	82.4%
Clc1ccc(-c2nnc(COc3ccc(C4=NNC(c5ccco5)C4)cc3)o2)cc1 (stereo not drawn)	83.8%
CCOC(=O)CSc1c(-c2ccccc2)c2cc(Cl)ccc2[nH]c1=O	101%
COC(=O)C1(C)COP(=O)(Nc2ccc(OC)cc2)OC1 (stereo not drawn)	101%
CC1=C(CC(=O)c2cccc([N+](=O)[O-])c2)C(=O)c2ccccc2C1=O	68%
N#Cc1c(N)nc2c(c1N)C(c1ccc(F)cc1)c1ccc(N)cc1O2 (stereo not drawn)	58.4%
O=C(Nc1nc2c(s1)CCc1c-2c(Br)n(Cc2ccccc2)c1Br)c1ccccc1	75%
CN(C)CCNc1cc(-c2ccccc2)nc2ccccc12	52.4%
O=S(=O)(c1ccc(NC(=S)NC23CC4CC(CC(C4)C2)C3)cc1)N1CCCCC1	78.8%
CCCCc1c(CCC)c(=N)c2ccccc2n1C	75.9%
COc1ccccc1N1C(=N)S/C(=C\c2ccc(OCc3ccccc3F)cc2)C1=O	82%
Cc1ccc(S(=O)(=O)c2c(COC(=O)c3cccc(C)c3)c(-c3ccccc3)nn2C)cc1	123%
COc1ccc(-c2nc(N3CCN(C(=O)C4CCCCC4)CC3)c3c4c(sc3n2)CCCC4)cc1	57.1%
CC(=Nc1ccccc1)C1=C(O)C(Cc2ccc(F)cc2)NC1=O (stereo not drawn)	19.3%
CCOc1ccccc1CN1CCc2nc3cc(C(C)(C)C)[nH]n3c(=O)c2C1	101%

Compound	growth
COc1cc(C(=O)O/N=C(\N)Cc2cccc3ccccc23)cc(OC)c1OC	44.6%
O=C1OC(c2ccccc2)(c2ccccc2)c2ccsc21	96.6%
COc1ccc2sc(N(Cc3cccnc3)C(=O)c3ccc(C#N)cc3)nc2c1	89.6%
O=C(NC1CCN(Cc2ccccc2)CC1)c1cc(C(=O)NC2CCN(Cc3ccccc3)CC2)cc(C(=O)NC2CCN(Cc3ccccc3)CC2)c1	96.1%
Oc1c(CN2CCN(c3ccccc3F)CC2)cc(Br)c2cccnc12	88.1%
O=C(Nc1ccc(Cl)cc1)N1CCN(c2ccc3nncn3n2)CC1	21.5%
Cc1[nH]c2ccccc2c(=O)c1CC=C(Cl)Cl	96.9%
COc1ccc(C)c2sc(N(Cc3cccnc3)C(=O)c3ccc(C#N)cc3)nc12	2.59% (active)
O=C(Cc1ccccc1)NC(c1ccc(Cl)cc1)c1c(O)ccc2ccccc12 (stereo not drawn)	32.8%
CCOC(=O)C1=CN(C)C=C(C(=O)OCC)C1c1cc(Br)c(OCC)c(OC)c1	59.1%
COc1ccc(/C=C/C(=O)c2ccc3cc(OC)c(OC)cc3c2)cc1OC	70.9%
CCC1=C[C@@H]2CN(C1)Cc1c([nH]c3ccccc13)[C@@](C(=O)OC)(c1cc3c(cc1OC)N(C)[C@H]1[C@@](O)(C(=O)OC)[C@H](OC(C)=O)[C@]4(CC)[C@@H]5C[C@@H]5CN5CC[C@]31[C@@H]54)C2	-24.5% (active)
COc1ccc(-c2nsc3c2NC(=O)CC3c2ccc3c(c2)OCCO3)cc1 (stereo not drawn)	19%
CCCCNc1nc(NC(C)(C)C)nc(NC(C)(C)C)n1	45.4%
CCOc1ccc2nc(C)cc(Nc3ccc(Br)cc3)c2c1	79.1%
Cc1ccc(Nc2nc(N)c3ccccc3n2)cc1Cl	72.3%
CCOC(=O)C1=C(C)N=c2s/c(=C\c3cc(Cl)ccc3O)c(=O)n2C1c1ccc(OC)cc1 (stereo not drawn)	76.1%
COC(=O)[C@@H]1CCCN1C(=O)[C@H]1CCCN1C(=O)[C@@H](Cc1c[nH]c2ccccc12)NC(=S)Nc1cc(C(F)(F)F)cc(C(F)(F)F)c1	57.7%
COc1ccc(-c2cc(=O)c3c(OC)c4ccoc4c(/C=C/C=O)c3o2)cc1	78.8%
